Laboratory results published in PubChem BioAssay (NCATS).
Records with an inconclusive call do not appear. Entries that show only a call come without a potency. Active and inactive are the calls of the source. The call rests on the fitted dose curve; in most records, active means well fitted curve in the direction sought with a large enough effect; inconclusive means small, poorly fitted or top-dose-only effect, or another doubt; inactive means no such curve, though single readings can be large; an effect the other way counts as inactive or inconclusive.

How the values were obtained:
[1] = qHTS of pediatric cancer cell lines to identify multiple opportunities for drug repurposing: Primary screen for Rh41 cells (AID 1347108); conditions: Rh41 rhabdomyosarcoma viability, CellTiter-Glo luminescence, 48 h; series mostly up to 46 µM; further: nearly all actives have a fitted effect of over 70% in size; further: potency means the concentration at half of the fitted maximal effect
Procedure, shortened: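 Cells plated at 500-1,000/well in growth medium, compounds added after 5 h. MIPE tested at 11 points (from 0.78 nM), NPC at 8 points (from 0.59 nM). CellTiter-Glo luminescence after 48 h; concentration-response curves from primary screen.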

[2] = qHTS of pediatric cancer cell lines to identify multiple opportunities for drug repurposing: Confirmatory screen for NB1643 cells (AID 1347109); conditions: NB1643 neuroblastoma cell viability; series mostly up to 45.9 µM; further: nearly all actives have a fitted effect of over 45% in size; further: potency means the concentration at half of the fitted maximal effect
Procedure, shortened: (§1)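 Cells (500-1,000/well) rested 5 h, then received compounds for 48 h; metabolically active cells were measured by CellTiter-Glo luminescence. Final concentrations spanned up to 46 µM (MIPE, 11-point) or 0.59 nM-46 µM (NPC, 8-point) in primary screens, 11-point in follow-ups.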

[3] = qHTS of pediatric cancer cell lines to identify multiple opportunities for drug repurposing: Confirmatory screen for A673 cells (AID 1347110); conditions: A673 Ewing sarcoma cell viability; series mostly up to 45.9 µM;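 further: cells exposed to compound for 48 h before the viability read; nearly all actives have a fitted effect of over 65% in size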; further: potency means the concentration at half of the fitted maximal effect
Procedure, shortened: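 Forty-eight-hour viability assay. Follow-up compounds ran at 11-point dilutions; positive control bortezomib at 2.3 uM final, neutral control DMSO.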

[4] = qHTS of pediatric cancer cell lines to identify multiple opportunities for drug repurposing: Confirmatory screen for SK-N-MC cells (AID 1347111); conditions: SK-N-MC cell viability; series mostly up to 45.9 µM;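 further: cells exposed to compound for 48 h before the readout; nearly all actives have a fitted effect of over 70% in size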; further: potency means the concentration at half of the fitted maximal effect
Procedure, shortened: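 Seed 500-1,000 cells/well; rest 5 h at 37 degrees C. Pin-transfer compounds, 11-point titration. Incubate 48 h. Add CellTiter-Glo, 15 min RT, read luminescence.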

[5] = qHTS of pediatric cancer cell lines to identify multiple opportunities for drug repurposing: Confirmatory screen for BT-12 cells (AID 1347112); conditions: BT-12 rhabdoid tumor cells, viability; series mostly up to 45.9 µM; further: potency means the concentration at half of the fitted maximal effect;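 further: viability read after 48 h of compound exposure; nearly all actives have a fitted effect of over 55% in size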
Procedure, shortened: as §1

[6] = qHTS of pediatric cancer cell lines to identify multiple opportunities for drug repurposing: Confirmatory screen for LAN-5 cells (AID 1347113); conditions: LAN-5 neuroblastoma cell viability; series mostly up to 45.9 µM; further: nearly all actives have a fitted effect of over 65% in size; further: potency means the concentration at half of the fitted maximal effect
Procedure, shortened: as §1

[7] = qHTS of pediatric cancer cell lines to identify multiple opportunities for drug repurposing: Confirmatory screen for SJ-GBM2 cells (AID 1347116); conditions: SJ-GBM2 glioblastoma cells, viability; series mostly up to 45.9 µM; further: nearly all actives have a fitted effect of over 60% in size; further: potency means the concentration at half of the fitted maximal effect
Procedure, shortened: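 Viability measured as metabolically active cells via CellTiter-Glo luminescence following 48 hours of compound exposure, 11-point dilutions in confirmatory testing. 500-1,000 cells/well plated 5 hours before dosing; controls were DMSO and 2.3 µM bortezomib.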

[8] = qHTS of pediatric cancer cell lines to identify multiple opportunities for drug repurposing: Confirmatory screen for BT-37 cells (AID 1347117); conditions: BT-37 pediatric cancer cells, viability; series mostly up to 45.9 µM; further: nearly all actives have a fitted effect of over 55% in size; further: potency means the concentration at half of the fitted maximal effect
Procedure, shortened: as §1

[9] = qHTS of pediatric cancer cell lines to identify multiple opportunities for drug repurposing: Confirmatory screen for NB-EBc1 cells (AID 1347115); conditions: NB-EBc1 neuroblastoma cells, viability (cytotoxicity); series mostly up to 45.9 µM;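 further: cells exposed to compound for 48 h before the viability read; nearly all actives have a fitted effect of over 45% in size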
Procedure, shortened: as §1

SMILES	Potency [1]	Potency [2]	Potency [3]	Potency [4]	Potency [5]	Potency [6]	Potency [7]	Potency [8]	Potency [9]
CC[C@H](C=C[C@@H](C)[C@H]1CC[C@H]2[C@@H]3CC=C4C[C@@H](O)CC[C@]4(C)[C@@H]3CC[C@]12C)C(C)C	inactive	–	–	–	–	–	–	–	–
C[C@@H]1O[C@@H](O[C@H]2CC[C@@]3(C)[C@H](CC[C@@H]4[C@H]3C[C@@H](O)[C@]3(C)[C@@H](C5=CC(=O)OC5)CC[C@]43O)C2)C[C@H](O)[C@@H]1O[C@H]1C[C@H](O)[C@H](O[C@H]2C[C@H](O)[C@@H](O)[C@@H](C)O2)[C@H](C)O1 (stereo in doubt)	171 nM (active)	339 nM (active)	427 nM (active)	269 nM (active)	170 nM (active)	302 nM (active)	302 nM (active)	95.5 nM (active)	–
Cc1ccccc1-n1c(Cn2nc(-c3cccc(O)c3)c3c(N)ncnc32)nc2cccc(C)c2c1=O	3720 nM (active)	inactive	7370 nM (active)	–	inactive	inactive	–	–	–
CC1(C)OC2CC3C4CC(F)C5=CC(=O)C=CC5(C)C4C(O)CC3(C)[C@]2(C(=O)CO)O1 (some centres undefined)	inactive	inactive	inactive	inactive	inactive	inactive	inactive	inactive	inactive
COC(=O)[C@H](c1ccccc1Cl)N1CCc2sccc2C1	inactive	inactive	inactive	inactive	inactive	inactive	inactive	inactive	inactive
N#CC(c1ccnc(NCCc2cccnc2)n1)c1nc2ccccc2s1 (centres undefined)	23500 nM (active)	–	–	–	–	–	–	–	–
CC[C@H](CC#N)OC(=O)N[C@@H](C)c1cccc(NC(=O)Nc2ccc(-c3cnco3)c(OC)c2)c1	inactive	–	–	–	–	–	–	–	–
